# Test results as given in PubChem BioAssay AID1220 (Sanford-Burnham Center for Chemical Genomics, 2008).
# Screen size: about 190,000 compounds; about 1,300 (0.68%) were called active. For the sample, actives were picked, then their nearest neighbours and some compounds at random. A number with no mark means an inactive call. Rule as the data show it: active = inhibition above about 50%; inactive = the rest.
# Molecular target: Mannose-6-phosphate isomerase (Homo sapiens) (UniProt P34949)
# Assay: MPI inhibition at elevated mannose 6-phosphate – biochemical, fluorescence intensity, high mannose 6-phosphate, primary screen (AID 1220)
# Settings: recombinant PMI enzyme, coupled fluorescence intensity; at 20 µM; hits give high values
# Sequence of Mannose-6-phosphate isomerase (Homo sapiens) (P34949 whole entry, looked up): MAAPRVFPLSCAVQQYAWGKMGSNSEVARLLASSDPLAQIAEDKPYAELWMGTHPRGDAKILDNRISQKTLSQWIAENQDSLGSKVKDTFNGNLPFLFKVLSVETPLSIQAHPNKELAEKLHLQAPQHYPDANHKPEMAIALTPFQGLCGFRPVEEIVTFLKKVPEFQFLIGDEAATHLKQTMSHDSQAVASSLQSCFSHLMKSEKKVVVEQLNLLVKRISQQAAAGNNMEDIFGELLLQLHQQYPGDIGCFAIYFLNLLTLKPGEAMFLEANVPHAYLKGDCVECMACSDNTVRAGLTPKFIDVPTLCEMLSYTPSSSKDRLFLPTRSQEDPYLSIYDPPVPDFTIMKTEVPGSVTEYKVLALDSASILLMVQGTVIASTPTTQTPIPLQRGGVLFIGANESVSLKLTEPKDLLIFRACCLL
row,SMILES,inhibition
1,COc1ccc(CCn2c(N)c(C(=O)NCc3ccco3)c3nc4ccccc4nc32)cc1,48.2%
2,COc1c(C(=O)NCCSC(C)(C)C)ccc2ccccc12,2.8%
3,Cc1nc2ccc3[nH]snc3c2n1,2.6%
4,CCn1c(CSc2nc3ccccc3s2)nnc1SCC(N)=O,1.7%
5,FC(F)(F)c1ccc(N2CCOCC2)c(NC2=NCCCCC2)c1,2.9%
6,Cc1ccc(C(=O)NCCCNc2ccccc2[N+](=O)[O-])cc1,1.8%
7,CCCCCC(=O)N/N=C/c1ccccc1[N+](=O)[O-],-6.7%
8,CN(C)c1ccc(C(=O)/C=C/c2ccco2)cc1,38.7%
9,c1ccc2c(-n3cccn3)cccc2c1,-0.8%
10,COc1ccc(C2=NOC(C(=O)NC3CCCCC3)C2)cc1OC (centres undefined),11.9%
11,CC(C)(C)c1ccc(C(=O)NNc2cc(N3CCOCC3)nc(N3CCOCC3)n2)cc1,48.8%
12,CCOC(=O)CCCNC(=O)COC(=O)c1cccc(C)c1O,-3.7%
13,Cc1ccc(OCC(=O)c2cc(C)n(-c3ccccc3)c2C)c([N+](=O)[O-])n1,21.3%
14,CN(C(=O)CSc1nnc(-c2ccc(F)cc2)c2ccccc12)C1CCS(=O)(=O)C1 (centres undefined),-14.8%
15,COc1cc(/C=N/N2CCOCC2)ccc1OCc1ccccc1,-7.2%
16,CCOC(=O)c1c(C)c(C(=O)NCc2cccnc2)c(C)n1C,-0.6%
17,Cc1cc(C)n2c(SCc3ccc(Cl)cc3Cl)nnc2n1,-3.9%
18,COc1cc(C(=O)ON=C2C(C)=CC(=O)C=C2C)cc(OC)c1OC,71.8% (active)
19,O=[N+]([O-])c1ccc2cn(-c3ccccc3)nc2c1,-4.3%
20,COc1ccc(C(=O)/C=C(\C)Nc2ccc3c(c2)OCO3)cc1,33.7%
21,CC(C)Cn1nc(NC(=O)C2CCCO2)c2cc3ccccc3nc21 (centres undefined),6.4%
22,COC(=O)C1Sc2[nH]c(=O)sc2C(c2ccc(Cl)cc2)C1C(=O)OC (centres undefined),34.7%

row,SMILES,inhibition
1,N#CC(C#N)=C1c2cc(S(N)(=O)=O)ccc2-c2ccc(S(N)(=O)=O)cc21,57.5% (active)
2,CCn1c(C(C)NC(=O)Cc2ccccc2)nc2ccccc21 (centres undefined),-0.2%
3,c1ccc(CCNc2ccnc3cc4ccccc4cc23)cc1,63.5% (active)
4,Cc1c2cc(O)c(=O)cc-2oc2cc(O)c(O)cc12,28.8%
5,CCOC(=O)c1nn(-c2ccc(C)cc2)c(=O)c2c(N)scc12,61.7% (active)
6,COc1ccc2c(c1)Cc1sc(NC(=O)c3ccco3)nc1-2,45.8%
7,O=C(N/N=C/C=C\c1ccccc1[N+](=O)[O-])c1ccccn1,13.1%
8,COc1ccc(C(=O)NC(C)c2nnc(SCC(=O)Nc3nc4ccccc4s3)n2C)cc1 (centres undefined),4.8%
9,CCCCN(CC)C(=O)Cc1ccc(Br)cc1,6.7%
10,CCN1CCN(C(=S)Nc2ccc3nc4n(c(=O)c3c2)CCCCC4)CC1,-3.2%
11,CCNc1sc(C(=O)c2cccs2)c(N)c1-c1nc2ccccc2s1,-5.3%
12,COc1cc(C2CC(=O)N3CN(Cc4ccccc4)CSC3=C2C#N)ccc1OCc1ccccc1 (centres undefined),66.3% (active)
13,CCN1C(=O)/C(=C\C=C2/C=CC=CN2CC)SC1=S,65.6% (active)
14,O=S1(=O)NC(=NCCc2ccccn2)c2ccccc21,-6.8%
15,Cc1ccc2cc(CCNC(=O)c3ccc(C)c([N+](=O)[O-])c3)c(=O)[nH]c2c1,-17%
16,COc1cc(C(=O)NCCC(=O)N2CCN(C)CC2)cc(OC)c1OC,-1%
17,CC(C)CCC(C)N=Cc1c(O)n(Cc2ccccc2)c(=O)c2ccccc12 (centres undefined),6.3%
18,Clc1ccc(C2=NCCN2)cc1,1.4%
19,CCn1c(/C=N/c2nc3ccccc3n2C)nc2ccccc21,33.8%
20,O=[N+]([O-])c1cccc(S(=O)(=O)c2cccc([N+](=O)[O-])c2)c1,-1.5%
21,O=C(CS(=O)CC(=O)N(c1cccc(F)c1)C(C(=O)NC1CCCCC1)c1ccco1)Nc1ccc(F)cc1 (centres undefined),-6.4%
22,Cc1ccc(NC(=S)N2CCN(S(=O)(=O)c3c(F)cccc3F)CC2)cc1C,11.5%

row,SMILES,inhibition
1,Cc1nc([N+](=O)[O-])nn1C12CC3CC(CC(Cl)(C3)C1)C2,-2.6%
2,CC(/C=C/c1ccccc1)=N/NC(=O)CCC(=O)Nc1ccccc1C,-55.7%
3,O=C1C2C3C=CC(C3)C2C(=O)N1Cc1ccccc1 (centres undefined),10%
4,Oc1ccc(CN2CCN(c3ccccc3)CC2)c2cccnc12,50.5% (active)
5,CC(C)c1ccccc1NC(=O)COC(=O)CNC(=O)c1ccc(Br)cc1,4.8%
6,COc1ccc(NC(=S)NC(C)Cc2cccs2)cc1 (centres undefined),3.7%
7,CC1CCN(S(=O)(=O)c2ccc3c(c2)oc(=O)n3CC(=O)N2CCc3ccccc3C2)CC1,-7.5%
8,O=C(Oc1cccc2c(OC(=O)N3CCCC3)cccc12)N1CCCC1,57.3% (active)
9,CCN(CC)S(=O)(=O)c1ccc(C(=O)OCn2c(SC)nnc(C)c2=O)cc1,12.1%
10,Cc1nn(CCO)c(C)c1Oc1ccccc1O,4%
11,CCNC(=S)N/N=C/c1ccccc1[N+](=O)[O-],-1.5%
12,O=C(c1ccccc1)c1cccc(NC(=O)c2ccc(Br)o2)c1,6.2%
13,COc1cc(CN2CCN(Cc3ccc([N+](=O)[O-])cc3)CC2)c([N+](=O)[O-])cc1OC,56.3% (active)
14,CCOc1cc(N2CCOCC2)c(OCC)cc1NC(=O)CSc1n[nH]c(N)n1,37.1%
15,Cc1ccc(CN2CCCNC2=O)cc1,-2.5%
16,CC(C)CCNC(=O)C(CC(C)C)N(Cc1ccc2c(c1)OCO2)C(=O)c1snc(C(N)=O)c1N (centres undefined),51% (active)
17,COCCCNC(=O)CCCCCNS(=O)(=O)c1ccc(Br)cc1,-6.2%
18,O=C(NNc1nc(-c2ccccc2)c2cc(Br)ccc2n1)c1ccc(S(=O)(=O)N2CCCCC2)cc1,-0.2%
19,CCCNC(=O)Cc1c(O)c2ccccc2[nH]c1=O,6.5%
20,O=C(Cn1cncn1)N/N=C/c1ccc(Cl)cc1,-5%
